Each structure is given as a SMILES string.

One assay has as its target AMP-activated protein kinase, AMPK (Homo sapiens) (UniProt P54646+O43741+P54619+Q9UGJ0+Q9Y478+Q13131+Q9UGI9). The assay is described as follows: AMP-dependent Kinase enzyme assay. An in vitro enzyme assay that detects ADP turnover that is directly proportional to AMPK activity. This uses naive AMPK that is activated during the assay with MK-8722. The format is functional. Further details: scale not given: direction of the effect not stated beside the values. Conditions: 30 µM.
In the case of `CCn1nc(C)c(CNC(=O)c2cn(CC3CCCO3)nn2)c1C` (stereo not drawn), the Percent Effect was -1.16%.
On the same count and under the same terms, to `CN1CCCc2cc(CNC(=O)c3ccc(NC4CC4)nc3)ccc21` belongs 52%; to `Cc1ccc(CNC2CCCc3c2cnn3C)s1` (stereo not drawn), 5.11%.
The same measure, in the same setting: as for `Cc1nc(CN2CCN(CC(=O)Nc3c(C)cccc3C)CC2)no1`, the figure is -0.791%.
Still for that read-out and setting: to `CC(=O)N1CCC(C(=O)c2cc(C)cnc2N)CC1` belongs 3.67%; to `CC(=O)N1C[C@H](NC(=O)c2cscn2)[C@@H]2OCCC[C@@H]21`, 2.39%.
For `NC(=O)COc1ccc(CNCc2ccc(F)cc2F)cc1`, the Percent Effect is -4.07%.
Consider `CCCNC(=O)CN1CCN(Cc2csc(C(C)(C)C)n2)CC1`, for which the Percent Effect is -2.27%.
On to `CCN1CC2(CCNCC2)COc2ccccc2S1(=O)=O`, for which the Percent Effect is 7.12%.
The same measure, in the same setting: to `Cc1ccccc1CSc1nc(N)cc(N2CC[C@@H](O)C2)n1` belongs -11.2%.
On to `O=C1CC2(CCN(CCO)CC2)CN1Cc1cc(F)cc(F)c1`, for which the Percent Effect is -9.77%.
Same read-out and setting: as for `O=C(c1csc(-c2cccs2)n1)N1CCCC1Cn1cccn1` (stereo not drawn), the figure is -6.24%; as for `CS(=O)(=O)N1CCC(Oc2ccc(C(=O)N3CCSCC3)cc2Cl)CC1`, 3.27%.
As to `CCc1nnc2n1CCN(Cc1csc(-c3cnn(C)c3)n1)C2`, the Percent Effect was -7.81%.
The same measure, in the same setting: as for `CN(C)C(=O)CNC(=O)c1ccc(Cl)cc1F`, the figure is -0.479%; as for `Fc1ccc(-c2cnc(CN3CCCC3Cn3cccn3)o2)cc1` (stereo not drawn), -2.14%.
Same read-out and setting: to `Cc1cccnc1NCCNC(=O)[C@H]1CNC[C@@H](C(=O)N2CCCC2)C1` belongs -3.43%; to `Cc1cnc(NC(=O)c2ccc(-n3ncc(C#N)c3N)cc2)s1`, 14.4%.
For `NCc1cnn(-c2ccccc2C(=O)NCCCn2ccnc2)c1`, the Percent Effect was determined as 9.61%.
The same measure, in the same setting: to `CN(Cc1cnn(C)c1)C(=O)NC1CCN(Cc2ccccn2)CC1` belongs 2.19%; to `CC(C)C(NC(=O)NCC1(CO)CC1)c1nnc2n1CCC2` (stereo not drawn), 2.82%; to `COc1ccccc1CN(C)c1nccc(-c2cn(C)nc2C)n1`, 2.11%.
The same measure, in the same setting: to `COc1ccc(CNC(=O)Nc2cccnc2N2CCCC2)cc1O` belongs -3.7%; to `Cn1ncc2c1CN(Cc1cccnc1)CC2COCC1CC1` (stereo not drawn), -3.62%; to `COc1ccc(OC)c(CNCCc2cc(F)cc3c2OCOC3)c1`, -9.7%.
Take `CS(=O)(=O)NCCCN1CCCC1c1ccccc1` (stereo not drawn): the Percent Effect is -1.23%.
Regarding `CN1CCOC(CNCc2cccc(OCC(F)(F)F)c2)C1` (stereo not drawn), the Percent Effect is -19.3%.
As for `Cc1cnn(CCNCc2csc(-c3cccs3)n2)c1`, the Percent Effect was 5.67%.
On to `CCn1cnnc1CNC(=O)NC(C)c1cccs1` (stereo not drawn), for which the Percent Effect was -0.473%.
In the case of `CC(C)Nc1nc(N2CCOCC2)nc2c1CN(CC(=O)N(C)C)CC2`, the Percent Effect is 6.79%.
Same read-out and setting: as for `O=C(NCCCO)C1CC(=O)N(c2n[nH]c3cccc(F)c23)C1` (stereo not drawn), the figure is -5.17%.
With `Cn1cc(CN2C[C@@H]3COC[C@@H](C(=O)N4CCCCO4)[C@@H]3C2)cn1`, the Percent Effect was found to be 9.23%.
In the case of `O=C1CC(c2ccccc2)c2snc(C(=O)O)c2N1` (stereo not drawn), the Percent Effect was -2.59%.
As for `CCc1nc(C(=O)N2CCCC2)nn1-c1ccccc1Cl`, the Percent Effect was -8.39%.
For the compound `Cc1ccc(Nc2nccc(C3CN(CC(N)=O)C3)n2)nc1`, the Percent Effect amounted to 2.38%.
On the same count and under the same terms, as for `O=C(NCCCn1cccn1)N1CCCC1c1ccncc1` (stereo not drawn), the figure is -0.283%; as for `CCC1CN(CC(=O)Nc2sccc2C#N)CCO1` (stereo not drawn), -2.5%.
Same read-out and setting: to `CCc1n[nH]c(C2CN(C(=O)c3cnc[nH]3)CCO2)n1` (stereo not drawn) belongs 7.86%; to `O=C(NCC1CCCO1)c1c(-n2cnnn2)sc2c1CCC2` (stereo not drawn), 6.31%.

In the next assay the target is Sialic acid-binding Ig-like lectin 9 (Homo sapiens) (UniProt Q9Y336). Nature of the assay: Hs-Siglec9 ALPHAscreen SOP 20170721. On the set-up: scale not given: direction of the effect not stated beside the values. The note with it: 10 µM. (Alpha assays give light when donor and acceptor beads are brought close together.)
Chain of Sialic acid-binding Ig-like lectin 9 (Homo sapiens) (Q9Y336 whole entry): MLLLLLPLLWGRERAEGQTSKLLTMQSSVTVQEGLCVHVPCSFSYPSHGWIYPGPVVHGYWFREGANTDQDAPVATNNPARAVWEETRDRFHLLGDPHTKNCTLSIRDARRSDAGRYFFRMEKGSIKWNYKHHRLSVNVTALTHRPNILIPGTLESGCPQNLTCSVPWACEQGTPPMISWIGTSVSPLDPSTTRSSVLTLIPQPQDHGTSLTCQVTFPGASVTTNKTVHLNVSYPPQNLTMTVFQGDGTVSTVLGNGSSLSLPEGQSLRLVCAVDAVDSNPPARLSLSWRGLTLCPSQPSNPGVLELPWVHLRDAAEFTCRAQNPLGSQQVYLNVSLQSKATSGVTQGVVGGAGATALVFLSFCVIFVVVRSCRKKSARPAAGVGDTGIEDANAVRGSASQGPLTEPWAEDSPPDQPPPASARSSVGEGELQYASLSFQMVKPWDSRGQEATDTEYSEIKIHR
For `CCn1nc(C)c(CNC(=O)c2cn(CC3CCCO3)nn2)c1C` (stereo not drawn), the Percent Effect was determined as 7.76%.
Same read-out and setting: as for `CN1CCCc2cc(CNC(=O)c3ccc(NC4CC4)nc3)ccc21`, the figure is 6.12%; as for `Cc1ccc(CNC2CCCc3c2cnn3C)s1` (stereo not drawn), 1.58%.
On the same count and under the same terms, as for `Cc1nc(CN2CCN(CC(=O)Nc3c(C)cccc3C)CC2)no1`, the figure is -7.52%; as for `CC(=O)N1CCC(C(=O)c2cc(C)cnc2N)CC1`, 3.51%; as for `CC(=O)N1C[C@H](NC(=O)c2cscn2)[C@@H]2OCCC[C@@H]21`, -9.14%.
In the case of `NC(=O)COc1ccc(CNCc2ccc(F)cc2F)cc1`, the Percent Effect turned out to be 9.21%.
Take `CCCNC(=O)CN1CCN(Cc2csc(C(C)(C)C)n2)CC1`: the Percent Effect was 0.111%.
On the same count and under the same terms, to `CCN1CC2(CCNCC2)COc2ccccc2S1(=O)=O` belongs 3.15%.
As to `Cc1ccccc1CSc1nc(N)cc(N2CC[C@@H](O)C2)n1`, the Percent Effect amounted to 22.8%.
As to `O=C1CC2(CCN(CCO)CC2)CN1Cc1cc(F)cc(F)c1`, the Percent Effect came to 27.6%.
Still for that read-out and setting: to `O=C(c1csc(-c2cccs2)n1)N1CCCC1Cn1cccn1` (stereo not drawn) belongs 3.2%; to `CS(=O)(=O)N1CCC(Oc2ccc(C(=O)N3CCSCC3)cc2Cl)CC1`, 18.5%; to `CCc1nnc2n1CCN(Cc1csc(-c3cnn(C)c3)n1)C2`, 3.08%.
`CN(C)C(=O)CNC(=O)c1ccc(Cl)cc1F`: the Percent Effect was -6.12%.
The same measure, in the same setting: as for `Fc1ccc(-c2cnc(CN3CCCC3Cn3cccn3)o2)cc1` (stereo not drawn), the figure is -12.9%.
For the compound `Cc1cccnc1NCCNC(=O)[C@H]1CNC[C@@H](C(=O)N2CCCC2)C1`, the Percent Effect stood at 8.93%.
For `Cc1cnc(NC(=O)c2ccc(-n3ncc(C#N)c3N)cc2)s1`, the Percent Effect is 4.78%.
Regarding `NCc1cnn(-c2ccccc2C(=O)NCCCn2ccnc2)c1`, the Percent Effect was -1.25%.
Still for that read-out and setting: to `CN(Cc1cnn(C)c1)C(=O)NC1CCN(Cc2ccccn2)CC1` belongs -0.77%.
As for `CC(C)C(NC(=O)NCC1(CO)CC1)c1nnc2n1CCC2` (stereo not drawn), the Percent Effect worked out at 15.2%.
Regarding `COc1ccccc1CN(C)c1nccc(-c2cn(C)nc2C)n1`, the Percent Effect was 8.22%.
Same read-out and setting: as for `COc1ccc(CNC(=O)Nc2cccnc2N2CCCC2)cc1O`, the figure is 16.1%.
Same read-out and setting: to `Cn1ncc2c1CN(Cc1cccnc1)CC2COCC1CC1` (stereo not drawn) belongs 3.4%.
On the same count and under the same terms, as for `COc1ccc(OC)c(CNCCc2cc(F)cc3c2OCOC3)c1`, the figure is 2.47%; as for `CS(=O)(=O)NCCCN1CCCC1c1ccccc1` (stereo not drawn), 6.79%; as for `CN1CCOC(CNCc2cccc(OCC(F)(F)F)c2)C1` (stereo not drawn), 12.1%.
With `Cc1cnn(CCNCc2csc(-c3cccs3)n2)c1`, the Percent Effect is 8%.
Same read-out and setting: to `CCn1cnnc1CNC(=O)NC(C)c1cccs1` (stereo not drawn) belongs 11.3%; to `CC(C)Nc1nc(N2CCOCC2)nc2c1CN(CC(=O)N(C)C)CC2`, -0.0149%.
The same measure, in the same setting: as for `O=C(NCCCO)C1CC(=O)N(c2n[nH]c3cccc(F)c23)C1` (stereo not drawn), the figure is -2.48%; as for `Cn1cc(CN2C[C@@H]3COC[C@@H](C(=O)N4CCCCO4)[C@@H]3C2)cn1`, 1.72%.
Still for that read-out and setting: as for `O=C1CC(c2ccccc2)c2snc(C(=O)O)c2N1` (stereo not drawn), the figure is -2.64%.
As for `CCc1nc(C(=O)N2CCCC2)nn1-c1ccccc1Cl`, the Percent Effect was found to be 16.4%.
As to `Cc1ccc(Nc2nccc(C3CN(CC(N)=O)C3)n2)nc1`, the Percent Effect worked out at 3.4%.
Consider `O=C(NCCCn1cccn1)N1CCCC1c1ccncc1` (stereo not drawn), for which the Percent Effect worked out at 0.781%.
Same read-out and setting: as for `CCC1CN(CC(=O)Nc2sccc2C#N)CCO1` (stereo not drawn), the figure is 2.86%; as for `CCc1n[nH]c(C2CN(C(=O)c3cnc[nH]3)CCO2)n1` (stereo not drawn), 7.55%; as for `O=C(NCC1CCCO1)c1c(-n2cnnn2)sc2c1CCC2` (stereo not drawn), -1.47%.

These data come from ChEMBL document CHEMBL3988442, “University of Dundee, Small-Polar-MMV Screening Library” (2021).
